a7 integrin act – activates integrin-mediated alleviation for muscular dystrophy; alpha7betagal myoblasts, beta-gal FDG fluorescence, 48 h; Potency, µM (top dose mostly 38.3 µM), without a hit: at the highest dose activation, hits mostly activators; actives 0.064% (n = 350,000); AID 624291;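 note: potency is the fitted concentration of half-maximal effect; 100% = response of the positive control SU9516; nearly all actives have a fitted effect of over 60% in size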
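alpha7betagal+/- myoblasts (passage 13, 250/well) treated 48 h at 37C with compounds at 1:260 dilution of DMSO stock. Lysed, then beta-galactosidase activity read as FDG fluorescence (ex 480/em 540) after 30 min, with pre-read for autofluorescence.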
Giardia killer – Giardia lamblia killing | Giardia lamblia trophozoite viability | activity change, % at 7.66 µM, hits read low | actives 0.15% (n = 340,000) | AID 540267; in the data active = activity change below about -80%; inconclusive = between about -30% and that limit;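 note: parasites exposed to compound for two days anaerobically before the ATP read; % is set by controls: 0 for no effect and ±100 for the full control effect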
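ATP-content bioluminescence gauges trophozoite survival. Cells (100/well) receive compound and incubate anaerobically for 48 hrs at 37 deg C; detection reagent follows for 15-30 min at room temperature.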
Gal4-VP16 FLuc – inhibits Gal4-VP16 luciferase reporter, ROR gamma counter-screen; Drosophila S2 Gal4-VP16 UAS-luciferase, luminescence, 20 h; Potency, µM (series often up to 53.6 µM), inactives show at the top dose activity, negative = inhibition, usual class: inhibitors; actives 3.5% (n = 310,000); AID 2546;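 note: Gal4-VP16 expression switched on by copper sulfate through the metallothionein promoter; potency is the fitted concentration of half-maximal effect; % is set by controls: 0 for no effect and ±100 for the full control effect; nearly all actives have a fitted effect of over 50% in size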
RORg inh – blocks mouse ROR gamma transcriptional activity; P51450; Drosophila S2 Gal4-RORgamma UAS-luciferase reporter, 20 h; Potency, µM (top dose mostly 53.6 µM), for inactives: at the highest dose activity change, negative = inhibition, actives largely listed as inhibitors; actives 5.4% (n = 310,000); AID 2551; note: potency is the fitted concentration of half-maximal effect; % is set by controls: 0 for no effect and ±100 for the full control effect; nearly all actives have a fitted effect of over 60% in size
Target sequence (P51450 whole entry, looked up, the tested form may be a part): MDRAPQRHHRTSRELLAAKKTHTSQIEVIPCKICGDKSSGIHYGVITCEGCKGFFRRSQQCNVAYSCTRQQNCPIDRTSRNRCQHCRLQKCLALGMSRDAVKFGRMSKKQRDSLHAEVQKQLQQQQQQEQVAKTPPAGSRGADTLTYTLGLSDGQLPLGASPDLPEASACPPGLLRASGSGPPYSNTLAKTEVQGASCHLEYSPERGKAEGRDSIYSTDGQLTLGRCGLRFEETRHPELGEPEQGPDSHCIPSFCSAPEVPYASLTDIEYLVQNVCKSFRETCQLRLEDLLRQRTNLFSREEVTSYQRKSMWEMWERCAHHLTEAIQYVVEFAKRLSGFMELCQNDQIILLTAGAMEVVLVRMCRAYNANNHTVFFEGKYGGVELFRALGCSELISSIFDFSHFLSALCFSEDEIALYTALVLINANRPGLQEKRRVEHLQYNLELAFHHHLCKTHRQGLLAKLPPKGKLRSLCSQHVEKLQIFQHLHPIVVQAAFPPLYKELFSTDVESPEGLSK
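A Gal4/UAS one-hybrid system in insect cells: metallothionein-promoter Gal4–ROR gamma fusion plus Photinus luciferase reporter. Copper sulfate 700 uM final, 20 hr ambient incubation, luminescent detection after 10 min with reagent.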
ERG-DNA inh – inhibitors of human ERG Ets domain-DNA interaction. P11308. fluorescence polarization, His-ERG Ets domain / labelled DNA. Potency, µM (series often up to 76.9 µM), without a hit: top-dose FP activity, negative = inhibition, actives largely listed as inhibitors. actives 0.028% (n = 370,000); active = well fitted inhibition curve with a large enough effect in the polarisation, with a control signal flat; inconclusive = small, poorly fitted or top-dose-only effect, or effect the other way, or a change in a side signal; inactive = no such curve, though single readings can be large or run the other way; the % refers to the polarisation;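 note: polarization taken with two DNA probes labelled with fluorescein and Texas red; potency is the fitted concentration of half-maximal effect; % of control where 0% means no effect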
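His-tagged ERG Ets domain (1 uM in the protein solution; 300mM KCl, 50mM Tris-HCl, 1mM EDTA, 1mM DTT, pH 7.5) received compound, then a probe mix of 5 nM fluorescein-DNA and 100nM Texas-615-DNA. Fluorescence polarization was read for both dyes.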
* = called active by the depositor; ? = inconclusive; · = no result given; [ ] = dose if it differs, or a comment. The full list was thinned out, with hits kept by preference. Unless noted, calls come from the whole dose curve; as a rule, active = well fitted curve in the direction sought with a large enough effect; inconclusive = small, poorly fitted or top-dose-only effect, or another doubt; inactive = no such curve, though single readings can be large; an effect the other way counts as inactive or inconclusive.

SMILES	a7 integrin act	Giardia killer	Gal4-VP16 FLuc	RORg inh	ERG-DNA inh
CCOc1ccc(NC(=S)NCc2ccc3[nH]c(C)cc3c2)cc1	0%	-4	10µM*	2.5µM*	-1%
COc1ccc(C2/C=C\[C@H](O[Si](C)(C)C(C)(C)C)[C@H](C(C)C)CC(=O)N2Cc2ccccc2)cc1 (stereo partly drawn)	·	·	5%	1%	·
CCCCCCOc1ccc(/C=N/NC(=O)C2CC2)cc1	17%	-2	13%	-4%	-6%
COc1ccc(NC(=O)CCCc2nnc3n(CCC(C)C)c(=O)c4sccc4n23)cc1Cl	·	·	·	·	6%
COc1cccc2sc(Nc3nnc(-c4cccs4)o3)nc12	-30%	3	2µM*	1.4µM*	-5%
O=C(NC(=S)Nc1ccccc1[N+](=O)[O-])c1ccccc1	4%	?	2µM*	?	-7%
O=C(N/N=C/c1cn(-c2ccccc2)nc1-c1cccs1)c1ccc(Cl)cc1	0%	35	5µM*	2.5µM*	0%
Cn1ccnc1/C(=N\NC(=O)c1ccccc1)c1cccc([N+](=O)[O-])c1	-54%	-16	-12%	-86%	2%
COc1ccc(C2(CNC(=O)C(=O)Nc3ccc(C)c(Cl)c3)CCCC2)cc1OC	·	·	·	·	-9%
O=[N+]([O-])c1cccc(/C=N/Nc2nc(N3CCOCC3)nc(N3CCOCC3)n2)c1	-16%	5	-16%	37%	0%
CCNC(=S)N/N=C/c1ccc(OCc2ccc(C(=O)OC)cc2)cc1	1%	-8	?	3.2µM*	10%
CC(OC(=O)c1ccc2ccccc2c1)C(=O)N(C)Cc1ccccc1 (stereo not drawn)	-10%	-16	·	·	-10%
CCNC(=S)NN(c1ccccc1)c1ccccc1	8%	-4	?	7.9µM*	13%
CC(/C=C/C=C/c1ccccc1)=N\NC(=O)c1cccnc1	-13%	-10	3.2µM*	2.8µM*	-6%
COCCCn1cnc2c(c1=O)c1nc3ccccc3nc1n2-c1ccc(C)cc1	12%	-10	4%	2%	2%
O=C(CCCN1C(=O)/C(=C\c2ccco2)SC1=S)Nc1ccc2ccccc2c1	11%	12	10µM*	13µM*	12%
Clc1ccc(OCCSCc2nc3ccccc3[nH]2)cc1	-29%	11	5µM*	5µM*	7%
Cc1c(C(=O)N(C)C)c2cc(Cl)ccc2n1O	1%	25	-7%	11%	-2%
CC1(C)[N+]([O-])=C2C(=[N+]([O-])C1(C)C)c1ccccc1/C2=N\O	3%	-98*	-4%	-29%	-5%
O=C(Nc1cc(Br)ccc1O)C1CC(c2ccccc2Cl)=NO1 (stereo not drawn)	13µM*	7	-19%	32%	-13%
N/C(=N\OC(=O)COc1ccc2ccccc2c1Br)c1ccncc1	·	·	-8%	38%	·
COc1ccccc1NC(=O)NCc1ccco1	7%	19	-10%	1%	13%
CC1CN(C(=S)NC(=O)c2ccco2)CC(C)O1 (stereo not drawn)	14%	14	20µM*	4µM*	·
O=C1c2ccccc2-c2nnc(-c3ccccc3)cc21	-28%	?	11µM*	8.9µM*	7%
Cc1ccc(C(=O)N/N=C2/NC(=O)CC(C(=O)Nc3ccccc3)S2)cc1 (stereo not drawn)	19%	-10	5.6µM*	3.2µM*	-5%
SMILES	a7 integrin act	Giardia killer	Gal4-VP16 FLuc	RORg inh	ERG-DNA inh
O=C(O)CSCc1cn2cc(Cl)ccc2n1	7%	7	-24%	-10%	11%
COc1ccc(NS(=O)(=O)c2ccc(NC(=O)c3ccc(N(C)S(C)(=O)=O)cc3)cc2)c(OC)c1	-8%	-22	11µM*	?	-1%
CO[C@@H]1COC(=O)[C@H]2CCCN2C(=O)[C@@H](C)COC(=O)[C@H](COCc2ccccc2)NC(=O)C/C=C\[C@H]1C	·	·	6%[10 µM]	-2%[10 µM]	·
c1csc(C2CCCN2c2nc3nonc3nc2NC2CC2)n1 (stereo not drawn)	8%	-8	10µM*	5µM*	1%
COc1ccc(C(=O)NNC(=S)NC(=O)c2cccs2)cc1	-18%	-5	-29%	?	-18%
CCn1c(SCC(=O)Nc2cccc(C)n2)nc2c1c(=O)n(C)c(=O)n2C	3%	13	-6%	5%	4%
COCc1nnc(NC(=O)CSCc2ccccc2)s1	-29%	0	-17%	11µM*	-1%
O=C1c2cccc3c(O)ccc(c23)C(=O)N1Cc1ccccc1	-56%	9	15%	16%	?
COc1ccc(-c2cc(=O)c3c(OC(C)=O)cc(OC(C)=O)cc3o2)cc1	·	·	-26%	?	·
CC1CCN(c2ccc(C(=O)NCc3ccco3)cc2[N+](=O)[O-])CC1	8%	12	0%	-10%	0%
O=C(NCc1n[nH]c(=S)n1-c1cccc(C(F)(F)F)c1)c1ccco1	-12%	-4	1%	-30%	3%
COc1ccc(C(C)NC(=S)NCc2ccc(F)cc2)cc1 (stereo not drawn)	15%	3	1µM*	5.6µM*	2%
COCCCNC(=S)NNC(=O)c1ccoc1C	8%	-3	?	?	-8%
CCOc1cc(C(=S)N2CCCCC2)ccc1OS(=O)(=O)c1ccc(Cl)cc1	-11%	0	-21%	10µM*	-6%
COC(=O)N1[C@H](C)C=C[C@]1(Cc1ccccc1)C(=O)NCc1ccc(N(C)C)cc1	·	·	14%	16%	·
CC(C)(Oc1ccc(Cl)cc1)C(=O)OCC(=O)NCCc1ccccc1	0%	29	-3%	-7%	-6%
COc1ccc(N2C(N)=C(C#N)C(c3cc(CN4CCOCC4)cs3)C3=C2CCCC3=O)cc1 (stereo not drawn)	·	·	·	·	-3%
CCCCCCCCC/C(=N\O)c1ccccn1	-17%	-17	11µM*	3.5µM*	3%
CC(CC(=O)c1ccccc1)=NCCCN=C(C)CC(=O)c1ccccc1	-15%	·	·	·	·
CCc1cccc(C)c1NC(=O)COC(=O)c1cc([N+](=O)[O-])ccc1N1CCOCC1	-2%	5	·	·	-5%
C=CCN1C(=O)C(CCCC)NC1=S (stereo not drawn)	-17%	-2	?	?	-13%
CC(C)Oc1ccc(C(=O)CCN2CCCCC2)cc1	-54%	-5	6.3µM*	10µM*	-4%
Nc1c2c(nc3sc4c(c13)CCCC4)-c1ccccc1CC2	-11%	-10	10µM*	?	-7%
Fc1ccccc1NC(=S)NCCc1ccccc1	-34%	-22	?	6.3µM*	2%

Compound activity deposited in PubChem BioAssay by National Center for Advancing Translational Sciences (NCATS).
